# According to PubChem BioAssay AID493229 (Broad Institute, 2011):
# Measured potencies and affinities stand elsewhere. Records with an inconclusive call do not appear. Active and inactive are the calls of the source. No rule for the calls is given here.
# Target: Protein RecA (Mycobacterium tuberculosis (strain ATCC 25618 / H37Rv)) (UniProt P9WHJ3)
# Assay: Mycobacterium tuberculosis RecA intein splicing inhibitors, confirmatory dry powder dose response (AID 493229)
# Conditions: biochemical plate reader; series mostly up to 35 µM
# Protein RecA (Mycobacterium tuberculosis (strain ATCC 25618 / H37Rv)), sequence (P9WHJ3 whole entry, looked up): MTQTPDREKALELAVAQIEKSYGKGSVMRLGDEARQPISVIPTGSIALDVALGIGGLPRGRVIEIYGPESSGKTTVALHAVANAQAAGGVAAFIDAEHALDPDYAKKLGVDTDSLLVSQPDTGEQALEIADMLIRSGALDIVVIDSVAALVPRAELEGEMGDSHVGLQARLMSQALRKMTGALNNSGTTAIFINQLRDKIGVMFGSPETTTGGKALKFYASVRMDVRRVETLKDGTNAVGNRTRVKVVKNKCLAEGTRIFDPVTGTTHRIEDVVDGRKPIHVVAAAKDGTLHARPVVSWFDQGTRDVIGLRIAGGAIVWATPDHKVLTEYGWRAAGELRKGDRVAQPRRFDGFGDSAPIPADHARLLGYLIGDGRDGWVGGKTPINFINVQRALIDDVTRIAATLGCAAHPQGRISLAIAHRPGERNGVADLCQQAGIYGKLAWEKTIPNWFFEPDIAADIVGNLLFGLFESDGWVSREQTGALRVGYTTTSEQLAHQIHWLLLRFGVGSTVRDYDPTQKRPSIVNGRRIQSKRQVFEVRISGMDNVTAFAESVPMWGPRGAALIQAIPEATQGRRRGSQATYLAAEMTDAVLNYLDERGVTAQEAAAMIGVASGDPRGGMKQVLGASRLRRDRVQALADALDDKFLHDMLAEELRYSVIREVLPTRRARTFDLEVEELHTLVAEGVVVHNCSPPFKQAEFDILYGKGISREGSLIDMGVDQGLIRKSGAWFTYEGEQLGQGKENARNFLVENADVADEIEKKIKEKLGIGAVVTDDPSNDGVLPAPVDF
smiles,measurement,value
Nc1cn(-c2ccccc2)nc1-c1ccc(F)cc1,outcome,inactive
